NR3A LBD binder = binders of NR3A ligand-binding domain, primary screen, biophysical, differential scanning fluorimetry, uHTS. NR3A LBD differential scanning fluorimetry, Tm shift; 0% = protein alone, 100% = glycine-bound protein. actives 2.5% (n = 340,000). Glutamate receptor ionotropic, NMDA 3A (GRIN3A) ligand-binding domain. Tm shift relative to glycine control, % at 25 µM;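 active = melting temperature shift of at least 10% of the positive control shift, at one fixed dose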
FAS TE block = FAS thioesterase domain inhibitors, primary screen, biochemical, fluorescence intensity, uHTS; recombinant FAS-TE, OMFH fluorogenic substrate, fluorescence endpoint; inhibition, % at 15 µM; actives 0.67% (n = 360,000);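 active = compounds whose normalised, plate-corrected inhibition of enzyme fluorescence in the single-dose primary screen is 50% or more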;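 note: 0% = DMSO with enzyme and 100% = substrate without enzyme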
beta cell repl = inducers of MIN6 beta-cell proliferation, primary screen, ATP luminescence, uHTS; MIN6 cells proliferation, ATPlite luminescence, 48 h; cells starved in 0.2% serum; 100% = growth in 10% serum; proliferation, % at 10 µM; actives 0.29% (n = 330,000); AID 2380, 2010;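 active = compounds whose signal lies at least 3.5 SD above the mean of all wells on their plate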;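 note: 0% = DMSO-treated cells in low-serum medium and 100% = 10% serum control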
pCIP destab = p/CIP-EGFP fusion destabilizers, primary screen, fluorescence, F442A cells | actives 0.01% (n = 290,000) | 16 h | Q05BA5 | decrease of EGFP signal, % at 10 µM;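 active = EGFP signal decrease of at least 30% at 10 µM or well 3 SD below plate mean, unless failing retest; inactive = the rest, including hits failing retest or dose response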
Target sequence (Q05BA5 1-1403): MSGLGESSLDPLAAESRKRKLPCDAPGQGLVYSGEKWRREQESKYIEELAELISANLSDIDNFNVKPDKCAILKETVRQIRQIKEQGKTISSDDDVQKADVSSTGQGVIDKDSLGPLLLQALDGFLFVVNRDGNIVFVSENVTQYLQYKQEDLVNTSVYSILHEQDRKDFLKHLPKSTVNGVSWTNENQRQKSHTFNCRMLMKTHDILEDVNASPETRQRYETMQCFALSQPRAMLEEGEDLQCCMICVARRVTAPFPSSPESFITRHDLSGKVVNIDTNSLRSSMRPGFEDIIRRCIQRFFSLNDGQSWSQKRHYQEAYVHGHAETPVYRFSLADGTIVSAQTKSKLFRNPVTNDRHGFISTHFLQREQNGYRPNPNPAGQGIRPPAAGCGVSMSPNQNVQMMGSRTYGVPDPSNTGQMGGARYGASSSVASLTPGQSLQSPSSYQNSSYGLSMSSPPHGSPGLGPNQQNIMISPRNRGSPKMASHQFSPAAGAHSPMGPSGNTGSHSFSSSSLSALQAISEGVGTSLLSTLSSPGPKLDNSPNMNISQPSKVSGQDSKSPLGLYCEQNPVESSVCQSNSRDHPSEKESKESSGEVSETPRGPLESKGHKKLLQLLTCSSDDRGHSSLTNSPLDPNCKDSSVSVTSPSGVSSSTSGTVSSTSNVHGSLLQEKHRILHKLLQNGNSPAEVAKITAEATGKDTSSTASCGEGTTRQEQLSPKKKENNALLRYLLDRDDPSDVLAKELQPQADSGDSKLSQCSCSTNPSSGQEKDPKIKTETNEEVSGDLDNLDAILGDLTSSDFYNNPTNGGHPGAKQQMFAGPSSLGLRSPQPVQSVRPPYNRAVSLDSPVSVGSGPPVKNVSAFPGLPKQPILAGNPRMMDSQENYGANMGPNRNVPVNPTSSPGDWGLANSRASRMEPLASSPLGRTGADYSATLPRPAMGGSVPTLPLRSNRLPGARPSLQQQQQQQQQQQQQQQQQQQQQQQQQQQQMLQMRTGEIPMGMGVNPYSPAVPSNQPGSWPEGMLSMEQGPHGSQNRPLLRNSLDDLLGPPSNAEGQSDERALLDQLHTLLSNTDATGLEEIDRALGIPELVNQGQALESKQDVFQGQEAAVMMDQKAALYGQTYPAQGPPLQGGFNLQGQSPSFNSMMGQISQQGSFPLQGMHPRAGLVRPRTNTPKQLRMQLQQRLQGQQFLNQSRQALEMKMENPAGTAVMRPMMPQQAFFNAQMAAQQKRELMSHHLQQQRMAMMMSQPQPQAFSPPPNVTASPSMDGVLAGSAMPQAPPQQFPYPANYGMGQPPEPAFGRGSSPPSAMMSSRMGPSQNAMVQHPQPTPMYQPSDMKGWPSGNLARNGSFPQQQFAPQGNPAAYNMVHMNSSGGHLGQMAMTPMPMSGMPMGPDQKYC
MPTP block = mitochondrial permeability transition pore inhibitors, primary screen, biochemical, isolated mouse mitochondria, absorbance. Ca2+ swelling absorbance, 30 min. inhibition, % at 10 µM. actives 1.4% (n = 360,000). AID 602449, 2012;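 active = inhibition of 50% or more, scaled per plate between neutral and stimulator controls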;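 note: 0% = DMSO wells given calcium and 100% = 1 mM EGTA wells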
FAS-TE conf = FAS thioesterase domain inhibitors, confirmation, biochemical, fluorescence intensity, single concentration; inhibition, % at 15 µM; shares compounds with FAS TE block; actives 45% (n = 2,300); recombinant FAS-TE, OMFH fluorogenic substrate;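 active = compounds inhibiting the enzyme by at least 50% at 15 µM in any one of the replicates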;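 note: 0% = enzyme with DMSO only and 100% = wells lacking enzyme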
* hit, by the source's call; · = no result given. In the library only some 4.1% were active in any assay of this set; here they are far more common.

SMILES	NR3A LBD binder	FAS TE block	beta cell repl	pCIP destab	MPTP block	FAS-TE conf
C[C@H](CO)N1C[C@H](C)[C@@H](CN(C)S(=O)(=O)c2ccccc2)Oc2c(NC(=O)Nc3ccc(C(F)(F)F)cc3)cccc2C1=O	4	49	-5	·	-1	·
O=C(Nc1nc(-c2ccc(S(=O)(=O)N3CCCC3)cc2)cs1)C1COc2ccccc2O1 (stereo not given)	-3	90*	-1	2	0	43*
CC(NC(=O)c1cc([N+](=O)[O-])cc([N+](=O)[O-])c1)c1ccc(-n2ccnc2)cc1 (stereo not given)	1	59*	-1	-9	-2	72*
COc1cccc(NC(=O)c2cc([N+](=O)[O-])ccc2NC(=O)CNCC2CCCO2)c1 (stereo not given)	-2	52*	2	-6	2	57*
CC(O)CC(=O)OC[C@]12CC[C@H]3[C@@](C)(CC[C@H]4C(C)(C)CCC[C@]34C)[C@@H]1CC(C1=CC(=O)OC1O)O2 (stereo not given in full)	·	27	·	·	1	·
CN(Cc1ccccc1)C(=O)c1ccc(NC(=O)Cc2ccc(NC(=O)C3CCCN(S(=O)(=O)c4cccc([N+](=O)[O-])c4)C3)cc2)cc1 (stereo not given)	9	59*	·	·	0	5
O=C1NC(=O)/C(=C/c2ccc(O)cc2)S1	-20	-7	2	6	0	·
Cc1cccc(NC(=O)CNC(=O)COC(=O)c2ccc(C(C)(C)C)cc2)c1C	-2	64*	-3	·	-2	51*
O=C(COC(=O)c1cc([N+](=O)[O-])ccc1N1CCCC1)Nc1ccccc1OC(F)F	-6	56*	1	·	-1	43*
COc1cc(/C=C2\SC(=O)N(Cc3ccc(F)cc3)C2=O)cc([N+](=O)[O-])c1O	4	68*	-4	-12	2	37
CN(Cc1ccccc1)c1nccn2ccnc12	·	-8	·	·	1	·
CCCC#Cc1ccc2c(c1)O[C@@H](CN(C)Cc1ccc3c(c1)OCO3)[C@H](C)CN([C@@H](C)CO)S2(=O)=O	·	23	·	·	-1	·
O=C(Nc1ccon1)Nc1cc(Cl)ccc1Cl	-10	1	0	-14	0	·
Cc1cc2c(c(=O)n1Cc1cccnc1)C(Cc1ccccc1)C(C#N)=C(N)O2 (stereo not given)	2	53*	-4	-14	0	32
CC(C)C[C@H]1CN(CCCC[C@@H]2CNC(=O)C(=O)N2CC2CCCCC2)C(=O)C(=O)N1CCC1CCCCC1	·	28	·	·	-4	·
COc1ccc(C(=O)NC(=S)Nc2ccc(S(N)(=O)=O)cc2)cc1	-4	-2	-5	-14	-1	·
O=C(c1nn2c(C(F)(F)F)cc(-c3cccs3)nc2c1Br)N1CCCc2ccccc21	0	59*	-4	-3	-1	13
O=C(c1ccoc1)N1CCC2(CC1)Oc1ccc(F)cc1C(=O)C21CC(c2ccc(Cl)cc2)=NO1 (stereo not given)	0	74*	-6	-2	0	22
O=C(C/C=N\OCc1ccc([N+](=O)[O-])cc1)Nc1ccc(Br)cc1	-1	55*	-2	-5	4	57*
COC(=O)/C(=C\c1ccc(O)cc1)c1nc2ccccc2[nH]1	0	-5	-2	4	0	·
Cc1cc(C)c(-c2csc(NC(=O)c3cc([N+](=O)[O-])ccc3N3CCOCC3)n2)c(C)c1	1	65*	-4	2	4	33
Cc1cccnc1C1=NOC(Cc2ccccc2)C(=O)N1Cc1ccc2c(c1)OCO2 (stereo not given)	·	40	·	·	-2	·
OC[C@@H]1CN(Cc2ccccc2)C[C@H](n2cnc3c(N4CCN(c5ccccc5)CC4)ncnc32)O1	·	-2	·	·	0	·
CN(CCO)c1cc(NCCCN2CCC(Cc3ccccc3)CC2)c2nonc2c1[N+](=O)[O-]	1	68*	-7	3	1	42*
COc1ccccc1C(=O)C1CCCN(C(=O)Nc2ccccc2F)C1 (stereo not given)	-4	-2	-2	-13	-2	·
SMILES	NR3A LBD binder	FAS TE block	beta cell repl	pCIP destab	MPTP block	FAS-TE conf
C/C=C/C=N/NC(=O)CN(c1ccc(Br)cc1)S(=O)(=O)c1ccccc1	2	58*	3	1	2	72*
COc1cccc(-c2csc(Nc3ccc(Oc4ccccc4)cc3)n2)c1	·	25	·	·	1	·
Cc1ccc(-c2cc(C(F)F)n3ncc(C(=O)N4CCc5ccccc54)c3n2)cc1	1	52*	-6	9	2	5
O=C(COC(=O)c1cccc(S(=O)(=O)N2CCOCC2)c1)Nc1ncc(Cl)cc1Cl	2	-4	-4	·	-1	·
CC1(C(=O)Nc2cccc(C#N)c2)CCN1C(=O)C1(c2ccccc2)CC1 (stereo not given)	·	13	·	·	3	·
O=C(N/N=C/C=C/c1cccc([N+](=O)[O-])c1)C(O)c1ccccc1 (stereo not given)	-2	-2	0	0	1	·
CCN(CC)S(=O)(=O)c1cccc(C(=O)N/N=C(\C)c2cccs2)c1	0	3	-3	-16	-4	·
CC(C)Cc1ccc([C@H](C)C(=O)O)cc1	1	-7	3	·	-5	·
O=C1NC[C@H](CCCCN2C[C@H](Cc3ccc(O)cc3)N(CCc3ccc(O)cc3)C(=O)C2=O)N(CC2CCCCC2)C1=O	·	-3	·	·	0	·
Cc1cc(C)c2[nH]c(=O)c(CN(Cc3cccs3)C(=S)NCc3ccco3)cc2c1	-3	62*	-6	-2	1	27
CSc1ccccc1NC(=O)C1(C)CCN1C(=O)Cc1ccccc1Cl (stereo not given)	·	1	·	·	0	·
CC1(C2CCCC2)NC(=O)NC1=O (stereo not given)	0	-8	·	·	0	·
COc1ccc([C@@H]2C[C@H]3[C@@H](CN2S(=O)(=O)c2ccccc2)C(=O)C[C@@H](c2ccc(OC)cc2)N3S(=O)(=O)c2ccccc2)cc1	·	76*	·	·	1	30
COC(=O)c1ccc(C2c3c(oc4ccc(Cl)cc4c3=O)C(=O)N2CCN2CCOCC2)cc1 (stereo not given)	-1	54*	1	-10	0	62*
O=C(CSc1n[nH]c(-c2cccnc2)n1)Nc1cccc(Cl)c1	-7	-20	-1	-2	0	·
COc1ccc(NS(=O)(=O)c2cc(NC(=O)c3ccc(Cl)cc3)ccc2N2CCOCC2)cc1	-8	53*	-6	·	1	6
c1csc(-c2nn3c(-c4ccncc4)nnc3s2)c1	·	·	·	1	·	·

From PubChem BioAssay
